Sampled rows, rich in hits. Any-hit rate of the full collection: about 4.4%.
PfHsp90 set2 = reduces growth (ATP signal) of yeast expressing P. falciparum Hsp90; S. cerevisiae expressing PfHsp90, BacTiter-Glo ATP, 48 h; yeast lacking PDR1 and PDR3 efflux regulators; inhibition, % at 9.4 µM; 310,000 compounds, 0.32% hits; AID 504621;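 active = every replicate shows inhibition above about 80%, whatever the replicate mean, limit read from the data; inconclusive = mean inhibition reaches the set limit but some replicate falls short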;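 also: 0% = DMSO neutral controls and 100% = 20 µM radicicol positive controls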
tim10-1 inh = tim10-1 yeast growth inhibition | inhibition, % at 20 µM | S. cerevisiae tim10-1 ts strain growth, BacTiter-Glo, 24 h | AID 463190 | 330,000 compounds, 2.2% hits;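 active = inhibition of at least 40%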;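 also: mutant grown at 25 °C; 0% = DMSO wells with yeast and 100% = wells holding no yeast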
SKKanGAS inh = SKKanGAS growth inhibition; S. pyogenes SKKanGAS, kanamycin growth, BacTiter-Glo, 6 h; inhibition, % at 7.5 µM; 300,000 compounds, 1.3% hits;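 active = mean replicate score, as percent of positive control median, at least 50; inconclusive = mean below 50 but one replicate at or above 50; inactive = mean and every replicate below 50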;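 also: strain carries kanamycin resistance gene driven by streptokinase promoter and grows in 40 µg/ml kanamycin; loss of luminescence reflects streptokinase promoter inhibition or plain growth inhibition; 0% = median of DMSO wells and 100% = positive control at its reference dose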
TIM10 inh = inhibits growth of TIM10 yeast strain; S. cerevisiae TIM10 strain growth, BacTiter-Glo luminescence, 24 h; inhibition, % at 10 µM; 330,000 compounds, 1.4% hits;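 active = inhibition of 40% or more at the single tested concentration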;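 also: wild-type TIM10 isogenic control strain grown at permissive 25 °C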
tim23-1 inh = inhibits growth of tim23-1 mutant yeast; S. cerevisiae tim23-1 growth, BacTiter-Glo luminescence, 24 h; inhibition, % at 20 µM; 330,000 compounds, 1.3% hits; AID 463212;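 active = growth inhibition of the mutant yeast at or above 50%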;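 also: temperature-sensitive mutant grown at 25 °C; plate controls were DMSO-treated mutant yeast for no effect and medium wells lacking yeast for full effect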
tim10-1 confirm = confirmation of tim10-1 mutant yeast growth inhibitors; shares compounds with tim10-1 inh; S. cerevisiae tim10-1 ts strain growth, BacTiter-Glo, 24 h; inhibition, % at 20 µM; 7,400 compounds, 56% hits; AID 463213;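 active = inhibition of yeast growth at or above a set limit in either of two repeat tests at 20 µM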;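 also: tim10-1 mutant grown at permissive 25 °C to find synthetic lethal compounds; 0% = DMSO yeast wells and 100% = medium wells without yeast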
* marks the source's active call; other numbers are inactive results; ? = inconclusive; / = no result shown.

SMILES	PfHsp90 set2	tim10-1 inh	SKKanGAS inh	TIM10 inh	tim23-1 inh	tim10-1 confirm
Cc1nc2cc(NS(=O)(=O)c3c(C)c(C)cc(C)c3C)ccc2s1	11	42*	10	30	29	33*
CCCOc1ccc(C(=O)NNC(=S)NC(=O)c2cc(-c3ccc(Cl)cc3)nc3ccccc23)cc1	-118	46*	99*	20	22	36*
COC(=O)c1ccc(N2C(=O)CC(N(C)CCc3ccc(OC)c(OC)c3)C2=O)cc1 (centres undefined)	47	41*	-8	30	38	44*
CCCCCCCCCCCCCC(=O)O	4	19	/	9	11	/
O=C(O)COc1ccccc1/C=C1\C(=O)Nc2ccc(Br)cc21	35	13	-6	9	8	/
O=c1c2c([nH]n1-c1ccccc1)CCCC2	-32	46*	-6	20	39	27
O=C(NCc1ccccn1)c1ccc(Cl)c(S(=O)(=O)NCc2ccccc2)c1	6	12	/	12	12	/
COc1ccc(C2c3sc(=O)[nH]c3SCC2C(N)=O)cc1 (centres undefined)	-15	1	2	10	-1	/
COc1ccc2nc(C)cc(N3CCN(S(=O)(=O)c4ccccc4F)CC3)c2c1	/	40*	/	30	47	21
Cc1nc2cc(NC(=O)c3ccc(S(=O)(=O)N(C)c4ccccc4)cc3)ccc2o1	-6	-2	-8	15	6	/
CC1CCCC(NC(=O)COC(=O)c2ccc3ncsc3c2)C1C (centres undefined)	7	-10	/	-13	11	/
CCOC(=O)CC(=O)CSc1nc2cc(C)ccc2cc1C	2	44*	-20	34	42	27
CCCCCCCNC1=CC(=O)CC(c2ccco2)C1 (centres undefined)	-98	50*	-7	-9	30	14
C/C(=N\N1CCN(C2c3ccccc3-c3ccccc32)CC1)c1ccco1	3	41*	4	2	19	15
Cc1nn(-c2ccc(Cl)cc2)c2[nH]c(CCl)cc(=O)c12	-28	62*	10	31	47	32*
Cc1ccc(Sc2oc(/C=N/n3cnnc3)cc2Br)cc1	-11	46*	1	20	35	17
COC(=O)[C@]1(Cc2ccccc2)N[C@H](c2ccc(-c3ccccc3)cc2)[C@@H]2C(=O)N(C)C(=O)[C@@H]21	12	45*	2	14	18	19
CCOc1ccccc1-c1nn2c(Cc3ccccc3)nnc2s1	/	41*	-4	38	35	6
C=CCOC(=O)N1CCC2CC1c1cc(-c3cccc(C)c3)ccc12 (centres undefined)	-8	/	/	/	/	/
COc1ccccc1C(=O)N/N=C(\C)c1cccnc1	6	-6	-1	6	-3	/
CC1CN(S(=O)(=O)c2ccc(C(=O)Nc3nnc(-c4ccccn4)o3)cc2)CC(C)O1 (centres undefined)	3	10	12	3	2	/
CC1CCN(S(=O)(=O)c2ccc3c(c2)NC(=O)CS3)CC1	-2	42*	-1	23	46	23
NS(=O)(=O)c1ccc(CNS(=O)(=O)c2ccc3c(c2)OCCO3)cc1	-9	-7	-3	6	2	/
C/C(=N\O)c1cc(Cl)cc(Cl)c1O	-46	48*	-4	38	38	43*
CCCCN(C(=O)c1ccncc1)c1c(N)n(CCC)c(=O)[nH]c1=O	-7	13	/	-7	1	/
SMILES	PfHsp90 set2	tim10-1 inh	SKKanGAS inh	TIM10 inh	tim23-1 inh	tim10-1 confirm
CCOc1ccccc1NC(=O)COC(=O)COc1c(Cl)cc(Cl)c2ccc(C)nc12	-8	10	15	9	4	/
COc1cc(/C=C/C(=O)c2cccc([N+](=O)[O-])c2)cc(OC)c1OC	21	53*	-13	13	48	41*
CCC(C)C(NC(=O)OC(C)(C)C)C(=O)NC(C(=O)NC(C)C(N)=O)C(C)C (centres undefined)	-4	-11	-6	-12	-6	/
CCCCC[C@@H]1C=C(C(=O)O)[C@H](c2ccc3c(c2)OCO3)N1S(=O)(=O)c1ccc(C)cc1	-9	4	/	7	9	/
Oc1c(Cl)cccc1C=Nc1cc(C(F)(F)F)ccc1N1CCCC1	0	22	5	22	33	/
O=C(O)c1ccc(CSc2nc3ccc(N4C(=O)C5C6C=CC(C6)C5C4=O)cc3s2)cc1 (centres undefined)	-2	52*	20	22	24	29
O=C(CCC(=O)N/N=C/c1c[nH]c2ccccc12)NCc1ccccc1	-3	6	-2	-25	10	/
CC(C)c1ccc(C(C)NC(=S)NC2CCCCC2)cc1 (centres undefined)	0	27	38	22	31	/
CCCN(CCC)S(=O)(=O)c1ccc(NC(=O)COc2ccccc2)cc1	4	52*	9	40	38	38*
COc1ccccc1NS(=O)(=O)c1ccc2ccccc2c1	0	9	-4	-2	22	/
N/C(=N\OC(=O)c1ccc(Br)cc1)c1ccncc1	0	53*	-21	37	29	43*
CCOC(=O)N1CCC(NC(=O)CN(c2ccc(C(C)C)cc2)S(=O)(=O)c2c(C)nn(C)c2C)CC1	-21	24	3	3	12	/
O=C(CCNC(=O)c1ccccc1)Nc1ccc(Cl)c(S(=O)(=O)N2CCCCC2)c1	-3	-14	/	-7	1	/
CCOc1ccc(C(c2c(C)[nH][nH]c2=O)c2c(C)[nH][nH]c2=O)cc1OC	2	42*	-2	26	50	24
Clc1ccccc1Nc1nnc(-c2ccncc2)s1	66	40*	34	30	42	41*
Cc1ccc2c(c1)NC(=O)[C@@]1(C)[C@@H](c3ccccc3)[C@H]3COc4ccccc4[C@@H]3N1C2=O	19	25	/	-3	-1	/
COc1ccc(OCC(=O)N(C)CC2COc3ccccc3O2)cc1 (centres undefined)	11	-12	/	-2	15	/
CC(CN1CCCC1)OC(=O)c1ccc(Br)cc1 (centres undefined)	-6	-5	4	-6	3	/
CC(=O)NN1C(=O)/C(=C/c2ccc(C(C)C)cc2)SC1=S	-7	42*	-3	3	41	39*
CC1(C)CC2CC(C)(CN2C(=O)C23CCC(C)(C(=O)C2)C3(C)C)C1 (centres undefined)	-4	43*	-6	-10	23	14
COc1ccc(-n2cc3c(-c4cccc(Br)c4)nnc(C)c3n2)cc1	-5	46*	28	26	48	31
COc1ccccc1NS(=O)(=O)c1ccc(C)c(C(=O)N2CCN(c3ccc(O)cc3)CC2)c1	2	-11	/	3	4	/
CCN(C(=O)COC(=O)C(C)(C)Oc1ccc(Cl)cc1)c1c(N)n(Cc2ccccc2)c(=O)[nH]c1=O	5	/	/	/	/	/
CCN(CC)S(=O)(=O)c1cccc(NC(=O)c2ccc(SC)cc2OC)c1	27	43*	7	20	32	37*
c1ccc2sc(Nc3nc4cc5c(cc4s3)OCO5)nc2c1	-6	19	-33	28	15	/
